Drawing on PubChem BioAssay AID1159580 (chemical genetic matrix, 2015), this text covers normalized growth for four molecules.

This assay can be described thus: chemical genetic growth profiling, strain panel (AID 1159580).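 Note: tested at 20 µM; growth read once vehicle control cultures reached saturation at 30 °C; 1 = growth at the plate median or of vehicle wells; lower values mean less growth of the strain.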 The note with it: growth OD.
Where [1] appears, read: S. cerevisiae deletion strains, locus YGR078C, strain PAC10, hits give low values.
Where [2] appears, read: S. cerevisiae deletion strains, locus YMR307W, strain GAS1, hits give low values.
[3] abbreviates: S. cerevisiae deletion strains, locus YNL153C, strain GIM3, hits give low values.
Where [4] appears, read: S. cerevisiae deletion strains, locus YAL013W, strain DEP1, hits give low values.
Setting [5] is: S. cerevisiae deletion strains, locus YBR229C, strain ROT2, hits give low values.
The mark [6] stands for this setting: S. cerevisiae deletion strains, locus YCL061C, strain MRC1, hits give low values.
Setting [7] is: S. cerevisiae deletion strains, locus YDL101C, strain DUN1, hits give low values.
Setting [8] is: S. cerevisiae deletion strains, locus YDR150W, strain NUM1, hits give low values.
Where [9] appears, read: S. cerevisiae deletion strains, locus YEL061C, strain CIN8, hits give low values.
Setting [10] is: S. cerevisiae deletion strains, locus YHR030C, strain SLT2, hits give low values.
Where [11] appears, read: S. cerevisiae deletion strains, locus YHR087W, strain rtc3, hits give low values.
The mark [12] stands for this setting: S. cerevisiae deletion strains, locus YJL187C, strain SWE1, hits give low values.
Where [13] appears, read: S. cerevisiae deletion strains, locus YJR043C, strain POL32, hits give low values.
The mark [14] stands for this setting: S. cerevisiae deletion strains, locus YJR075W, strain HOC1, hits give low values.
Where [15] appears, read: S. cerevisiae deletion strains, locus YLR039C, strain RIC1, hits give low values.
Setting [16] is: S. cerevisiae deletion strains, locus YLR058C, strain SHM2 (second series), hits give low values.
Where [17] appears, read: S. cerevisiae deletion strains, locus YLR085C, strain ARP6, hits give low values.
[18] abbreviates: S. cerevisiae deletion strains, locus YLR262C, strain YPT6, hits give low values.
Where [19] appears, read: S. cerevisiae deletion strains, locus YML094W, strain GIM5, hits give low values.
[20] abbreviates: S. cerevisiae deletion strains, locus YMR219W, strain ESC1, hits give low values.
The mark [21] stands for this setting: S. cerevisiae deletion strains, locus YMR263W, strain SAP30, hits give low values.
The mark [22] stands for this setting: S. cerevisiae deletion strains, locus YNL298W, strain CLA4 (second series), hits give low values.
Where [23] appears, read: S. cerevisiae deletion strains, locus YNL322C, strain KRE1, hits give low values.
The mark [24] stands for this setting: S. cerevisiae deletion strains, locus YNR030W, strain Alg12, hits give low values.
Where [25] appears, read: S. cerevisiae deletion strains, locus YPL055C, strain LGE1, hits give low values.
Where [26] appears, read: S. cerevisiae deletion strains, locus YPL241C, strain CIN2, hits give low values.
Where [27] appears, read: S. cerevisiae deletion strains, locus YPR135W, strain CTF4, hits give low values.
[28] abbreviates: S. cerevisiae deletion strains, locus YDL134C, strain PPH21, hits give low values.

The whole screen tested about 5,500 compounds, of which about 2,000 (36%) were called active. Inconclusive results (about 18%) are left out. The list shows a part of the results. Unmarked numbers belong to inactive results. Cut-off read from the data, not from the text of the source: active = normalized growth mostly below about 0.91 (no sharp cut-off); inconclusive = no clear call, values can overlap the other calls; inactive = mostly above about 0.92.

With `CNc1cc(NS(=O)(=O)c2ccc(N)cc2)nc(NC)n1`, the normalized growth is, setting by setting: (S. cerevisiae deletion strains, locus YAL040C, strain CLN3, hits give low values) 0.991; (S. cerevisiae deletion strains, locus YCL061C, strain MRC1 (second series), hits give low values) 0.986; (S. cerevisiae deletion strains, locus YDR363W, strain ESC2, hits give low values) 0.974; (S. cerevisiae deletion strains, locus YER002W, strain NOP16, hits give low values) 0.98; under setting [1], 0.994; under setting [2], 1. For the same molecule, the normalized growth under setting [3] is 1.01; the normalized growth (S. cerevisiae deletion strains, locus YNL175C, strain NOP13, hits give low values) was 0.993; the normalized growth (S. cerevisiae deletion strains, locus YNL197C, strain WHI3, hits give low values) is 0.991; the normalized growth (S. cerevisiae deletion strains, locus YNL224C, strain SQS1, hits give low values) was 0.994; the normalized growth (S. cerevisiae deletion strains, locus YOR083W, strain WHI5 (second series), hits give low values) is 0.993.
For `CC(C)(C)c1ccc(NC(=O)Cc2cc(F)cc(F)c2)cc1`, the normalized growth is, setting by setting: under setting [4], 0.993; under setting [5], 0.995; under setting [6], 0.97; under setting [7], 1.02; under setting [8], 0.902; under setting [9], 0.997. Also, the normalized growth by setting is: under setting [1], 0.979; under setting [10], 0.988; under setting [11], 0.984; under setting [12], 0.985; under setting [13], 1; under setting [14], 0.933. The normalized growth was 0.939 under setting [15]; 0.986 under setting [16]; 1.26 [resistant] (active) under setting [17]; 0.941 under setting [18]; 0.994 under setting [19]; 0.988 under setting [20]. Also, the normalized growth is 1 under setting [21]; 1.05 under setting [2]; 0.989 under setting [3]; 0.97 under setting [22]; 0.985 under setting [23]; 0.985 under setting [24]. For the same molecule, the normalized growth under setting [25] was 0.885, the normalized growth under setting [26] was 0.949 and the normalized growth under setting [27] was 1.
In the case of `CCC(=O)Nc1cc(F)ccc1C`, the normalized growth runs as follows: under setting [4], 0.999; under setting [5], 1; under setting [7], 1; under setting [28], 1; under setting [8], 0.968; under setting [9], 0.997. For the same molecule, the normalized growth under setting [1] is 1; the normalized growth under setting [10] was 0.985; the normalized growth under setting [11] is 1.01; the normalized growth under setting [13] was 0.985; the normalized growth under setting [14] was 1; the normalized growth (S. cerevisiae deletion strains, locus YKL190W, strain CNB1, hits give low values) was 1.01. Further, the normalized growth by setting is: under setting [15], 1.01; under setting [16], 1; under setting [17], 1.02; under setting [18], 1.01; under setting [19], 1.01; under setting [20], 0.997. The normalized growth by setting is: under setting [21], 0.996; (S. cerevisiae deletion strains, locus YNL128W, strain TEP1, hits give low values) 0.998; under setting [3], 0.987; under setting [22], 1.01; under setting [23], 0.997; under setting [24], 1.01. The normalized growth by setting is: under setting [25], 1.09; under setting [26], 0.89; under setting [27], 0.987; (S. cerevisiae strains, strain wild type, hits give low values) 1.01.
For the molecule `CC(C)(C)C(=O)Nc1ccc(F)cc1`, the normalized growth is 1 under setting [4]; 1 under setting [5]; 0.991 under setting [6]; 0.994 under setting [7]; 1.02 under setting [28]; 0.985 under setting [8]. Also, the normalized growth was 1.01 under setting [9]; 0.999 under setting [1]; 1.02 under setting [10]; 1 under setting [11]; 1.01 under setting [12]; 1.01 under setting [13]. The normalized growth is 0.962 under setting [14]; 1.07 under setting [15]; 1.01 under setting [16]; 1.05 under setting [17]; 1.01 under setting [18]; 1 under setting [19]. Further, the normalized growth is 1 under setting [20]; 1 under setting [21]; 0.995 under setting [3]; 1.04 under setting [22]; 0.994 under setting [23]; 1.02 under setting [24]. Also, the normalized growth (S. cerevisiae deletion strains, locus YOL006C, strain TOP1, hits give low values) was 1.01; the normalized growth under setting [25] was 0.946; the normalized growth under setting [26] was 1.01; the normalized growth under setting [27] is 0.956.
